# Measurements published in PubChem BioAssay (NCATS).
# Inconclusive results are not listed. Calls of active or inactive are those of the source. Unless noted, the call rests on the fitted dose curve; in most records, active means well fitted curve in the direction sought with a large enough effect; inconclusive means small, poorly fitted or top-dose-only effect, or another doubt; inactive means no such curve, though single readings can be large; an effect the other way counts as inactive or inconclusive.
# Legend:
# [1] = qHTS drug screen for cell cycle checkpoint inhibitors in PARPi-resistant BRCA-mutant ovarian cancer cell lines. (AID 1963452; calls by dose curve); conditions: PEO1/OlaR viability, CellTiter-Glo luminescence, 96 h, stronger effect = lower value
# How it was run: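 PEO1, PEO4 and PEO1/OlaR ovarian cancer cells, 600 per well, exposed 96 h at 37C to a dilution series. Viability read by CellTiter-Glo luminescence, normalized to DMSO and empty wells; activity summarized as Z-AUC.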
# [2] = qHTS Counterscreen for compound interference against the NCATS DSHEA and TCM libraries (AID 1919978); conditions: firefly luciferase detection reagent interference, luminescence; further: % of control where 0% means no effect
# How it was run: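 Read-out is luminescence after 30 min at RT with luciferin detection reagent. Before that, compounds (19.5 nM to 39.8 uM final) sat 15 min at RT with 1 uM D-luciferin or 100 mM potassium phosphate buffer. PTC124 served as intraplate control.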
# [3] = Dual reporter qHTS for agonist of Pregnane X Receptor (hPXR) against the NCATS DSHEA and TCM libraries: Fluorescence readout (AID 1920058); conditions: PXR dual reporter cells; series mostly up to 40 µM; further: 0% is about no effect
# How it was run: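 Measures viability of the PXR reporter HepG2 line by protease-substrate fluorescence (405/540 nm), taken 1 h after CellTiter-Fluor addition. Substances are tested as concentration series over a ~24 h exposure, with rifampicin as agonist control.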
# [4] = target: Nuclear receptor subfamily 1 group I member 2 (Homo sapiens) (UniProt O75469); experiment: Dual reporter qHTS for agonist of Pregnane X Receptor (hPXR) against the NCATS DSHEA and TCM libraries: Luminescence readout (AID 1920059); conditions: hPXR dual reporter cells, luciferase luminescence agonist; series mostly up to 40 µM; further: 0% is about no effect
# How it was run: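 hPXR-Luc HepG2 cells, 2000/well in 5% charcoal-stripped FBS medium, attached 5 h, then exposed 24 h at 37C to compounds. Viability by CellTiter-Fluor, then luciferase luminescence with ONE-Glo.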
# [5] = target: Nuclear receptor subfamily 1 group I member 2 (Homo sapiens) (UniProt O75469); experiment: Dual reporter qHTS for antagonist of Pregnane X Receptor (hPXR) against the NCATS DSHEA and TCM libraries: Luminescence Readout (AID 1920060); conditions: hPXR dual reporter cells, luciferase luminescence, antagonist mode; series mostly up to 40 µM;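 further: HepG2 cells carrying hPXR luciferase reporter stimulated with rifampicin at 2 µM; 0% is about no effect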
# How it was run: (§1)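 HepG2 hPXR-Luc, 2000 cells/well, charcoal-stripped FBS medium; 5 h attach; RIF 2 uM final; 24 h 37C/5% CO2; CellTiter-Fluor 1 h, fluor 405/540; ONE-Glo 30 min RT, lum.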
# [6] = Dual reporter qHTS for antagonist of Pregnane X Receptor (hPXR) against the NCATS DSHEA and TCM libraries: Fluorescence Readout (AID 1920061); conditions: PXR dual reporter cells, antagonist mode; series mostly up to 40 µM; further: 0% is about no effect
# How it was run: as §1
# [7] = qHTS profiling for inhibitors of Plasmodium falciparum proliferation (AID 504749); further: potency means the concentration at half of the fitted maximal effect; nearly all actives have a fitted effect of over 60% in size; conditions: P. falciparum in erythrocytes, SYBR Green DNA, 72 h
# How it was run: (§2)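 Readout was DNA-dye fluorescence from lysed cultures, ex 485/em 535 nm. Parasitized red cells had grown 72 h with compound; data scaled between 0.29 uM artemisinin and DMSO wells and corrected using vehicle-only plates.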
# [8] = system: 3D7; experiment: as above; conditions: P. falciparum in erythrocytes, SYBR Green DNA, 72 h; series mostly up to 28.7 µM
# How it was run: as §2
# [9] = system: 7G8; experiment: as above; conditions: P. falciparum in erythrocytes, SYBR Green DNA, 72 h; series mostly up to 28.7 µM
# How it was run: as §2
# [10] = system: AA1029; experiment: as above; conditions: P. falciparum in erythrocytes, SYBR Green DNA, 72 h; series mostly up to 28.7 µM
# How it was run: as §2
# [11] = system: AS120; experiment: as above; conditions: P. falciparum in erythrocytes, SYBR Green DNA, 72 h; series mostly up to 28.7 µM
# How it was run: as §2
# [12] = system: ATS189; experiment: as above; conditions: P. falciparum in erythrocytes, SYBR Green DNA, 72 h; series mostly up to 28.7 µM
# How it was run: as §2
# [13] = system: ATS95; experiment: as above; conditions: P. falciparum in erythrocytes, SYBR Green DNA, 72 h; series mostly up to 28.7 µM
# How it was run: as §2
# [14] = system: C2A; experiment: as above; conditions: P. falciparum in erythrocytes, SYBR Green DNA, 72 h; series mostly up to 28.7 µM
# How it was run: as §2
# [15] = system: CP185; experiment: as above; conditions: P. falciparum in erythrocytes, SYBR Green DNA, 72 h; series mostly up to 28.7 µM
# How it was run: as §2
# [16] = system: CP191; experiment: as above; conditions: P. falciparum in erythrocytes, SYBR Green DNA, 72 h; series mostly up to 28.7 µM
# How it was run: as §2
# [17] = system: CP192; experiment: as above; conditions: P. falciparum in erythrocytes, SYBR Green DNA, 72 h; series mostly up to 28.7 µM
# How it was run: as §2
# [18] = system: CP194; experiment: as above; conditions: P. falciparum in erythrocytes, SYBR Green DNA, 72 h; series mostly up to 28.7 µM
# How it was run: as §2
# [19] = system: CP201; experiment: as above; conditions: P. falciparum in erythrocytes, SYBR Green DNA, 72 h; series mostly up to 28.7 µM
# How it was run: as §2
# [20] = system: CP203; experiment: as above; conditions: P. falciparum in erythrocytes, SYBR Green DNA, 72 h; series mostly up to 28.7 µM
# How it was run: as §2
# [21] = measured here: PEO1 parental Z-AUC
# Chain of Nuclear receptor subfamily 1 group I member 2 (Homo sapiens) (O75469 whole entry, looked up): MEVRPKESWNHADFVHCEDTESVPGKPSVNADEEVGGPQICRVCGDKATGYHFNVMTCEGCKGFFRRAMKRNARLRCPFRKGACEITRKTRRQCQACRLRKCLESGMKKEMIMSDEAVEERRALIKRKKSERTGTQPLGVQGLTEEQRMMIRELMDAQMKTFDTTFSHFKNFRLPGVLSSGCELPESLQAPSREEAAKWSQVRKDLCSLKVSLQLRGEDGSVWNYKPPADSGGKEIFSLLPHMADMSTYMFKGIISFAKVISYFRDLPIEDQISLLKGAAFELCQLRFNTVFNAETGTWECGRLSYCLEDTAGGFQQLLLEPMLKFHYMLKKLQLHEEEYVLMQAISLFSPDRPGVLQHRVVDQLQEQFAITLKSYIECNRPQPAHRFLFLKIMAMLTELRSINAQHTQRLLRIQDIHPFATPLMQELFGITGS
compound,measurement,setting,value
CCC1=C[C@@H]2CN(C1)Cc1c([nH]c3ccccc13)[C@@](C(=O)OC)(c1cc3c(cc1OC)N(C)[C@H]1[C@@](O)(C(=O)OC)[C@H](OC(C)=O)[C@]4(CC)C=CCN5CC[C@]31[C@@H]54)C2,Z-AUC,[1],-1.05 (inactive)
same,Z-AUC,[1]; [21],-1.03
same,Z-AUC,[1]; measured here: PEO4 Z-AUC,-1.04
O=C(Nc1ccc(S(=O)(=O)N2CCOCC2)cc1)c1cc(Cl)ccc1NS(=O)(=O)c1ccc(Cl)s1,Z-AUC,[1],1.19 (inactive)
same,Z-AUC,[1]; [21],0.998
same,Z-AUC,[1]; measured here: PEO4 Z-AUC,1.36
O=C(O)CCCC[C@@H]1SC[C@@H]2NC(=O)N[C@@H]21,max response,[2],3.76% (inactive)
same,outcome,[3],inactive
same,outcome,[4],inactive
same,outcome,[5],inactive
same,outcome,[6],inactive
O=C(O)[C@H](O)[C@@H](O)[C@H](O[C@@H]1O[C@H](CO)[C@H](O)[C@H](O)[C@H]1O)[C@H](O)CO,Z-AUC,[1],0.899 (inactive)
same,Z-AUC,[1]; [21],1.15
same,Z-AUC,[1]; measured here: PEO4 Z-AUC,1.21
CCCCCCCCCCCCCCCC[n+]1ccccc1,Potency,[7]; parasite line A,6.31 µM (active)
same,Potency,[7]; parasite line B,6.31 µM (active)
same,Potency,[8],4.47 µM (active)
same,Potency,[9],5.01 µM (active)
same,Potency,[10],5.01 µM (active)
same,Potency,[11],7.94 µM (active)
same,Potency,[12],6.31 µM (active)
same,Potency,[13],7.94 µM (active)
same,Potency,[14],4.47 µM (active)
same,Potency,[15],7.94 µM (active)
same,Potency,[16],4.47 µM (active)
same,Potency,[17],7.57 µM (active)
same,Potency,[18],6.75 µM (active)
same,Potency,[19],7.57 µM (active)
same,Potency,[20],9.53 µM (active)
CC1(C)O[C@@H]2C[C@H]3[C@@H]4C[C@H](F)C5=CC(=O)C=C[C@]5(C)[C@@]4(F)[C@@H](O)C[C@]3(C)[C@]2(C(=O)CO)O1,Z-AUC,[1],-1.1 (inactive)
same,Z-AUC,[1]; [21],0.399
same,Z-AUC,[1]; measured here: PEO4 Z-AUC,-0.582
CC1(C)O[C@@H]2C[C@H]3[C@@H]4CCC5=CC(=O)C=C[C@]5(C)[C@@]4(F)[C@@H](O)C[C@]3(C)[C@]2(C(=O)CO)O1,Z-AUC,[1],0.569 (inactive)
same,Z-AUC,[1]; [21],1.66
same,Z-AUC,[1]; measured here: PEO4 Z-AUC,0.813
CN1CCCN=C1/C=C/c1cccs1,Z-AUC,[1],0.33 (inactive)
same,Z-AUC,[1]; [21],0.491
same,Z-AUC,[1]; measured here: PEO4 Z-AUC,0.415
CN1CC(=O)N2[C@H](c3ccc4c(c3)OCO4)c3[nH]c4ccccc4c3C[C@@H]2C1=O,Z-AUC,[1],0.983 (inactive)
same,Z-AUC,[1]; [21],0.823
same,Z-AUC,[1]; measured here: PEO4 Z-AUC,0.783
O=C(O)C(=O)Nc1cccc(-c2nn[nH]n2)c1,Z-AUC,[1],0.0028 (inactive)
same,Z-AUC,[1]; [21],0.552
same,Z-AUC,[1]; measured here: PEO4 Z-AUC,0.459
O=[N+]([O-])c1ccc(-c2nc(-c3ccc(F)cc3)c(-c3ccncc3)[nH]2)cc1,Z-AUC,[1],1.31 (inactive)
same,Z-AUC,[1]; [21],0.274
same,Z-AUC,[1]; measured here: PEO4 Z-AUC,0.382
CC1c2ccccc2CN1NC(=O)c1ccc(Cl)c(S(N)(=O)=O)c1 (stereo not drawn),Z-AUC,[1],1.28 (inactive)
same,Z-AUC,[1]; [21],0.911
same,Z-AUC,[1]; measured here: PEO4 Z-AUC,0.911
Nc1c2ccccc2nc2ccccc12,Potency,[7]; parasite line A,7.94 µM (active)
same,Potency,[7]; parasite line B,11.2 µM (active)
same,Potency,[9],3.16 µM (active)
same,Potency,[10],7.08 µM (active)
same,Potency,[11],12.6 µM (active)
same,Potency,[12],7.08 µM (active)
same,Potency,[13],11.2 µM (active)
same,Potency,[15],8.91 µM (active)
same,Potency,[16],11.2 µM (active)
same,Potency,[17],12 µM (active)
C[N+](C)(C)CCO,max response,[2],2.09% (inactive)
same,outcome,[3],inactive
same,outcome,[4],inactive
same,outcome,[5],inactive
same,outcome,[6],inactive
CCOC(=O)O[C@]1(C(=O)OCCl)CC[C@H]2[C@@H]3CCC4=CC(=O)C=C[C@]4(C)[C@H]3[C@@H](O)C[C@@]21C,Z-AUC,[1],1.04 (inactive)
same,Z-AUC,[1]; [21],0.868
same,Z-AUC,[1]; measured here: PEO4 Z-AUC,1.23
CCCCCCCCCCCCCCCC[N+](C)(C)Cc1ccccc1,Potency,[7]; parasite line A,1.26 µM (active)
same,Potency,[7]; parasite line B,5.62 µM (active)
same,Potency,[8],3.98 µM (active)
same,Potency,[9],3.16 µM (active)
same,Potency,[10],3.16 µM (active)
same,Potency,[11],1 µM (active)
same,Potency,[12],3.55 µM (active)
same,Potency,[13],3.55 µM (active)
same,Potency,[14],10 µM (active)
same,Potency,[15],0.501 µM (active)
same,Potency,[16],1 µM (active)
same,Potency,[17],9.53 µM (active)
same,Potency,[18],12 µM (active)
same,Potency,[19],12 µM (active)
CCCCCCCCCCCCCC[N+](C)(C)C,Potency,[7]; parasite line A,5.01 µM (active)
same,Potency,[7]; parasite line B,7.08 µM (active)
same,Potency,[8],3.98 µM (active)
same,Potency,[9],2.24 µM (active)
same,Potency,[10],4.47 µM (active)
same,Potency,[11],5.62 µM (active)
same,Potency,[12],5.62 µM (active)
same,Potency,[13],7.08 µM (active)
same,Potency,[14],3.98 µM (active)
same,Potency,[15],5.62 µM (active)
same,Potency,[16],4.47 µM (active)
same,Potency,[17],6.01 µM (active)
same,Potency,[18],6.75 µM (active)
same,Potency,[19],12 µM (active)
same,Potency,[20],6.75 µM (active)
Nc1ccc2cc3ccc(N)cc3nc2c1,Potency,[9],2.24 µM (active)
